# Source: PubChem
# Pf growth 96h = P. falciparum growth inhibition at 96 hours. hit rate 6.9% among 320,000. Potency, µM (highest dose often 28.7 µM), for the others: at the highest dose activity change, negative = inhibition, most hits filed as inhibitors. P. falciparum luciferase reporter growth, 96 h. AID 504834; also: % is scaled to controls: 0 for no effect and ±100 for the full control effect
#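 Parasite growth measured via integrated firefly luciferase reporter in P. falciparum. Infected erythrocytes at 2% hematocrit, 0.05% parasitemia final were treated 96 hours at 37 C under 5% CO2, and luminescence was read.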
# AMA1 RON2 block = inhibitors of Plasmodium falciparum AMA1-RON2 interaction; AlphaScreen AMA1-biotinylated RON2 peptide binding; Potency, µM (top dose mostly 58.2 µM), inactives show at the highest dose activity change, negative = inhibition, usual class: inhibitors; hit rate 0.2% among 360,000; AID 720542;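 also: 0% = vehicle wells and -100% = peptide control; nearly all actives have a fitted effect of over 45% in size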
#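 AMA1 (3D7) with his tag at 25 nM final met compounds first, then biotinylated RON2 peptide at 25 nM; detection used donor plus acceptor beads, 10 µg/mL apiece, read by AlphaScreen after 30 min at room temperature.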
# SARS PLP yeast = inhibitors of SARS-CoV papain-like protease in yeast; S. cerevisiae expressing SARS-CoV PLpro, growth rescue; Potency, µM (titrated, usually from 32.9 µM), for the others: at the highest dose activity, positive = growth rescue, usual class: activators; hit rate 0.19% among 330,000; calls by dose curve; also: 0% is about no effect; nearly all actives have a fitted effect of over 55% in size
# Pf growth 48h = P. falciparum growth inhibition at 48 hours (one generation). P. falciparum luciferase growth in erythrocytes, 48 h. Potency, µM (highest dose often 28.7 µM), for inactives: at the top dose activity change, negative = inhibition, hits mostly inhibitors. hit rate 5.9% among 310,000. AID 504832; also: % is scaled to controls: 0 for no effect and ±100 for the full control effect
#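 A one-generation exposure of luciferase-tagged malaria parasites in RPMI 1640/Albumax erythrocyte culture, 37 C and 5% CO2. Inhibition is inferred from decreased luminescence after adding detection reagent.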
# * = called active by the depositor; i = inactive; u = inconclusive; x = not tested or not shown; ! = a repeat was not active; [ ] = dose if it differs, or a comment. In the library only some 9.4% were active in any assay of this set; here they are far more common. Unless noted, calls follow the shape of the dose curve; as a rule, active = well fitted curve in the direction sought with a large enough effect; inconclusive = small, poorly fitted or top-dose-only effect, or another doubt; inactive = no such curve, though single readings can be large; an effect the other way counts as inactive or inconclusive. Potency is read from the fitted curve at half-maximal effect.
SMILES,Pf growth 96h,AMA1 RON2 block,SARS PLP yeast,Pf growth 48h
Cc1cccc(C)c1OCC(O)CN1CCN(c2ccccn2)CC1 (stereo not drawn),-7%,-7%,-3%,-4%
COc1cccc(CC2(CO)CCCN(Cc3ccc4c(c3)OCCO4)C2)c1 (stereo not drawn),10µM*,6%,0%,-36%
COc1ccc(C(=O)C2CCCN(Cc3cnc(C)s3)C2)cc1OC (stereo not drawn),15µM*,6%,-1%,4%
S=c1nc(SCc2ccccc2)[nH]c2ccccc12,1.7µM*,102%,u,-6%
COc1ccc(C(=O)N2CCCC2=O)cc1,13µM*!,0%,3%,19%
Cc1cnc(NC(=O)c2ccc3c(c2)C(=O)N(Cc2ccco2)C3=O)s1,u,-9%,0%,0%
COc1ccc(C(=O)N(Cc2ccccc2)c2cccc(C)c2)c(OC)c1OC,u,-14%,-5%,0%
Cc1ccc(Sc2c([N+](=O)[O-])c(=O)n(C)c3ccccc23)cc1,188%,-5%,1%,u
CN[C@H](C)CCC=C(C)C,u,x,x,0.15µM*
Cc1ccccc1N=Nc1ccc(O)c2ncccc12,u,26%[11.6 µM],3.5µM*,0.37µM*
Cc1ncsc1C(=O)N1N=C2/C(=C/c3ccc(N4CCOCC4)cc3)CCCC2C1c1ccc(N2CCOCC2)cc1 (stereo not drawn),5.2µM*,-17%,5%,u
Clc1ccc(COC(Cn2ccnc2)c2ccc(Cl)cc2Cl)c(Cl)c1 (stereo not drawn),1.7µM*,0%,-57%,2.1µM*
Cc1ccc(CNC(=O)[C@H](Cc2ccccc2)NC(=O)C2CCNCC2)cc1,18%,3%,2%,2%
C=C(C)COc1ccc(-c2ncncc2-c2ccc(Cl)cc2)c(O)c1,2.3µM*,47%,-3%,5.2µM*
Cc1cc(-c2ccccc2)cc(=O)[nH]1,x,22%,x,x
COc1ccc(CC(=O)N(Cc2ccccc2)c2cccc(C)c2)cc1OC,10µM*,-4%,5%,u
COc1ccccc1CC(=O)NC1CCN(Cc2ccccc2)CC1,4%,8%,1%,27%
CCCC1C2C(=O)N(c3ccc(OC)cc3)C(=O)C2ON1c1ccccc1 (stereo not drawn),x,1%,-21%,16%
Cc1ccc(-n2cc(CNCCc3ncc(C)[nH]3)c(-c3ccc(F)cc3)n2)cc1,20%,27%,-1%,1.7µM*
CC(C)(C)OC(=O)N1Cc2cc3ccccc3nc2C1,x,-6%,x,x
COc1ccc(S(=O)(=O)N2CCCCC2)cc1NC(=O)c1ccccc1,-9%,-6%,-2%,-1%
CCOC(=O)Cc1csc(NC(=O)C(C)Oc2ccc3c(C)cc(=O)oc3c2)n1 (stereo not drawn),-22%,9%,-1%,-5%
CC(=O)Nc1cccc(C(=O)N2CCN(Cc3ccccc3)CC2)c1,x,-5%,-7%,30%
CN(C)C(=O)c1ccc(-n2cccn2)nc1,2%,7%,-1%,10µM*
Cc1cc(C(=O)Nc2cccc3ccccc23)n(-c2ccccc2)n1,3.3µM*,9%,-3%,-13%
SMILES,Pf growth 96h,AMA1 RON2 block,SARS PLP yeast,Pf growth 48h
Cc1nn(CCC(=O)NCc2ccc(OC(C)C)cc2)c(=O)c2nn(-c3ccccc3)c(C)c12,128%,-6%,2%,u
C#CC[N+]1(CC#Cc2ccccc2)CCCCC1,0%,-10%,-2%,u
COc1ccc(S(=O)(=O)N2CCCCC2)cc1NC(=O)CNc1ccccc1N1CCCC1=O,u,-10%,1%,u
COc1cccc(CNc2ccc(N3CCCCC3)cc2)c1OC,-18%,35µM*,-7%,0.52µM*
Cc1nc2c(n1C1CCCCC1)C(=O)c1ccccc1C2=O,1.3µM*,-6%,-3%,1.9µM*
COc1ccccc1N(C)S(=O)(=O)c1ccc(C(=O)Nc2nc(C)c(C(C)=O)s2)cc1,u,-5%,0%,12µM*
O=C(Oc1ccc(-c2cnc3ccccc3n2)cc1)c1cc([N+](=O)[O-])ccc1Cl,i,-1%,0%,i
CC1(C(=O)CSc2ncn[nH]2)CCC(=O)O1 (stereo not drawn),u,x,-2%,x
O=S(=O)(c1ccc(Br)cc1)c1nc(-c2ccccc2)oc1NCCN1CCOCC1,9.3µM*,-17%,-6%,u
Cc1cc(-c2nn(-c3ccccc3F)cc2CNCCc2cnccn2)c(C)s1,0%,-5%,-1%,u
CC(=O)NCCNC(=O)C1(C)Cc2c(-c3ccc(C(N)=O)cc3)ccnc2O1 (stereo not drawn),x,-2%,x,x
CC1S/C(=N/N=C/c2ccco2)N(Cc2ccc(F)cc2)C1=O (stereo not drawn),15%,-10%,-1%,-2%
Cc1cc(C)c(C)c(/C=C(/C#N)C(N)=S)c1C,-3%,35%,5%,u
CCn1c(SCC(=O)NCCc2ccccc2)nnc1-c1ccco1,u,2%,-8%,-27%
OC(COCc1ccc(Cl)cc1)CN1CC=C(c2ccccc2)CC1 (stereo not drawn),3.3µM*,6%,-5%,9.3µM*
O=C(c1cc2ccccc2cc1O)N1CCN(c2ccc([N+](=O)[O-])cc2)CC1,u,-17%,-2%,6.6µM*
O=c1[nH]c(CN2CCN(c3ccccc3)CC2)nc2scc(-c3ccccc3)c12,u,28%,11%,u
CCOC(=O)N1CCN(c2ncnc3c2[nH]c2ccc(F)cc23)CC1,13µM*,27%,2%,u
Cc1cccc(NC(=O)c2cccc(NC(=O)c3ccccc3)c2)n1,13µM*,0%,1%,0%
COC(=O)CNC(=O)Cn1c(=O)n(Cc2ccc(F)cc2)c(=O)c2sccc21,12µM*,6%,5%,44%
O=S(=O)(NC1CCCCC1Nc1ccc(Cl)cc1)c1ccccc1 (stereo not drawn),5%,-10%,-50%,-7%
c1ccc(C2CN3CCC2CC3)cc1 (stereo not drawn),10%,-4%,0%,-1%
O=C(c1n[nH]c2ccccc12)N1CCN(S(=O)(=O)c2ccccc2)CC1,7.4µM*,-9%,4%,5.2µM*
COc1cc2c(cc1OC)[C@@H]1Cc3ccc(OC)c(OC)c3CN1CC2,u,-6%,7%,u
COc1cc(-c2nnc(SCC(=O)N(Cc3ccccc3)C(C)(C)C)o2)cc(OC)c1OC,3.7µM*,0%,-10%,10µM*
SMILES,Pf growth 96h,AMA1 RON2 block,SARS PLP yeast,Pf growth 48h
Cc1ccc(O)c(Nc2ncnc3ccc([N+](=O)[O-])cc23)c1,-18%,-13%,0%,u
O=C(N1CCOCC1)C12CCC3CC(CC(C3)C1)C2,x,7%,16%,2%
C=CCNc1ncnc2c1[nH]c1ccccc12,u,-3%,-2%,13µM*
COc1ccc(N2CCN(c3ncnc4c3[nH]c3ccccc34)CC2)cc1,u,-4%,x,u
COc1ccc(-n2cc(CNCCCn3ccnc3)c(-c3ccccc3Cl)n2)cc1,20%,-8%,0%,1.5µM*
COC(CNC(=O)C(=O)NCC1OCCN1C(=O)c1ccc(Cl)cc1)OC (stereo not drawn),10%,-1%,-1%,10%
CC(C)c1ccc(NC2CCCN(C(=O)c3ccccc3-c3ncc[nH]3)C2)cc1 (stereo not drawn),-14%,-12%,1%,u
Cc1ccc2nc3[nH]c(=O)[nH]c(=O)c3c(N)c2c1,x,-11%,x,x
O=C(Nc1ccc(Cl)cc1)Nc1cccc(C(=O)O)c1,3.7µM*,-1%,-1%,-13%
